Assay results published in the supplement of paper PMC4894684.
Counter-ions that a name gives are not always drawn. ± gives the standard deviation of the averaged measurements.

System: Toxoplasma gondii RH (in HFF)
Experiment: parasite growth relative to the screen mean (all compounds = 100%); higher = less inhibition of parasite growth
Conditions: 5 µM; 72 h; oxygen 21 %
Method in brief: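 Parasite growth was reported relative to the screen mean. In that scale, the mean of all compounds equals 100%, and values are averaged over two screens. Compounds from 10 mM DMSO stocks were pin-transferred to 5 µM final onto confluent human foreskin fibroblasts in 96-well plates, infected within 2 h with RH β-Gal–GFP Toxoplasma (MOI 1:5) and grown 72 h at 21% O2, with parasite number read by a CPRG β-Gal assay against in-plate standard curves. Uninfected host-cell viability was checked with CellTiter-Blue.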

SMILES | parasite growth [%]
COc1cc2ncnc(Nc3ccc(Cl)cc3F)c2cc1OC | 28.9 ± 13
CC(C)[N+]1(C)[C@@H]2CC[C@H]1C[C@@H](OC(=O)C(CO)c1ccccc1)C2 (some centres undefined) [Ipratropium bromide] | 76.1 ± 21
CN(C)C/C=C(/c1ccc(Br)cc1)c1cccnc1 [Zimelidine dihydrochloride] | 126 ± 4.6
CCOC(=O)C1=C[C@]2(CC)CCCN3CCc4c(n1c1ccccc41)[C@@H]32 [Vinpocetine] | 121 ± 10
C[C@]12CC[C@@H]3c4ccc(O)cc4C[C@@H](CCCCCCCCC[S+]([O-])CCCC(F)(F)C(F)(F)F)[C@H]3[C@@H]1CC[C@@H]2O (some centres undefined) | 43.7 ± 11
N#Cc1cc2nc(O)c(O)nc2cc1[N+](=O)[O-] [CNQX disodium salt] | 133 ± 37
CCC(=O)O[C@]1(C(=O)SCF)[C@H](C)C[C@H]2[C@@H]3C[C@H](F)C4=CC(=O)C=C[C@]4(C)[C@@]3(F)[C@@H](O)C[C@@]21C [Fluticasone propionate] | 59.2 ± 34
CN(C)c1ccc(/C=C2/C(=O)Nc3ccccc32)cc1 | 124 ± 26
O=C(O)CCC/C=C\CC1C(O)CC(O)C1/C=C/C(O)COc1cccc(Cl)c1 (racemic) [(±)-Cloprostenol sodium salt] | 121 ± 15
NS(=O)(=O)c1cc2c(cc1Cl)NC(C1CC3C=CC1C3)NS2(=O)=O (centres undefined) [Cyclothiazide] | 118 ± 1.8
Cc1ccc(C(=O)Cn2c3c(sc2=N)CCCC3)cc1 [Pifithrin- α hydrobromide] | 130 ± 1.9
CN(C)CCCn1cc(C2=C(c3c[nH]c4ccccc34)C(=O)NC2=O)c2ccccc21 | < 0
CCSC(=N)N [EIT hydrobromide] | 166 ± 23
Nc1nc2ccc(OC(F)(F)F)cc2s1 [Riluzole hydrochloride] | 88.1 ± 11
N[C@@H](C(=O)O)c1ccc(C(=O)O)c(C(=O)O)c1 | 117 ± 7.7
Cc1ccccc1N1CCN(S(=O)(=O)C[C@]23CC[C@H](C[C@@H]2NC(=O)[C@@H](N)CCS(C)(=O)=O)C3(C)C)CC1 [L-368,899 hydrochloride] | 161 ± 16
O=C(/C=C/c1c(C(=O)O)[nH]c2cc(Cl)cc(Cl)c12)Nc1ccccc1 [Gavestinel] | 114 ± 17
NC(=O)Nc1sc(-c2ccc(F)cc2)cc1C(N)=O | 77.1 ± 11
CNCCCCOc1ccccc1Cc1ccccc1 [Bifemelane hydrochloride] | 43.6 ± 3.2
CCCCOc1cc(CC2CNC(=O)N2)ccc1OC (centres undefined) | 156 ± 27

SMILES | parasite growth [%]
C[N+]1(C)CCC(OC(=O)C(c2ccccc2)c2ccccc2)CC1 | 86.5 ± 39
C[C@H](NC[C@H](O)CP(=O)(O)Cc1ccccc1)c1ccc(Cl)c(Cl)c1 | 108.5 ± 0.57
CCCCCS(=O)(=O)CCCCCCCCCCn1c(-c2ccc(O)cc2)c(C)c2cc(O)ccc21 | 132 ± 30
CNCCC(Oc1ccccc1OC)c1ccccc1 (centres undefined) [Nisoxetine hydrochloride] | 67 ± 20
CN1CC(=O)N=C1NC(=O)Nc1cccc(Cl)c1 [Fenobam] | 134 ± 5.3
O=C(NCCCN1CCCCCC1)C(c1ccccc1)C1CCCCC1 (centres undefined) | 83 ± 2.4
C/C=C1\C(=O)C[C@H]2[C@@H]3CCC4=CC(=O)CC[C@]4(C)[C@H]3CC[C@]12C [Guggulsterone] | 90.6 ± 26
COC(=O)c1c(-c2cc(OC)c(OC)c(OC)c2)c2ccnc(OCc3ncccn3)c2c(=O)n1Cc1ccnc(C)c1 [T 0156 hydrochloride] | 89.9 ± 14
CN1CCN(C(=O)c2nc3ccc(Cl)cc3[nH]2)CC1 | 133 ± 14
O=C(O)COc1cccc(-c2ocnc2-c2nc(-c3ccccc3)c(-c3ccccc3)o2)c1 | 62.8 ± 28
Cc1ccc(Sc2cncc3sc(C(N)=O)cc23)cc1 | 148 ± 2.4
COc1ccc2[nH]cc(CCNC(C)=O)c2c1 [Melatonin] | 84.8 ± 3.7
CCCCCCCCCCC[C@@H](C[C@@H]1OC(=O)[C@H]1CCCCCC)OC(=O)[C@H](CC(C)C)NC=O [Orlistat] | < 0
CC(=O)N[C@@H](Cc1c[nH]c2ccccc12)C(=O)OCc1cc(C(F)(F)F)cc(C(F)(F)F)c1 | 108 ± 52
Nc1nc2ccc(Cl)cc2c2nc(-c3ccco3)nn12 | 131 ± 14
N[C@@H](Cc1cc(CP(=O)(O)O)cc(-c2ccccc2Cl)c1)C(=O)O | 122 ± 6.2
CNc1cc2c(Nc3cccc(Br)c3)ncnc2cn1 | 128 ± 11
CCCn1c(=O)c2[nH]c(-c3ccccc3)nc2n(CCC)c1=O [1,3-Dipropyl-8-phenylxanthine] | 47 ± 7.9
NCCNC(=O)c1ccc(Cl)cn1 [Lazabemide hydrochloride] | 109 ± 28
